Screening data deposited in PubChem by National Center for Advancing Translational Sciences (NCATS).
ELG1 genotoxic = induces genotoxicity in HEK293T cells with luciferase-tagged ELG1; Potency, µM (titrated, usually from 46 µM), hits mostly activators; HEK293T ELG1-luciferase reporter, luminescence, 16 h; 1.3% of 330,000 active; AID 504466; further: nearly all actives have a fitted effect of over 60% in size
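Quantitative HTS format in 1536-well plates. HEK293T ELG1-luciferase reporter cells receive test compound and are incubated 16 hr at 37 °C, 5% CO2; ONE-Glo added, 30 min room temperature, then luminescence read.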
NPC1 prom act = activators of NPC1 promoter. Huh7 NPC1 promoter luciferase reporter, 24 h. Potency, µM (doses to about 9.22 µM), hits mostly activators. 2.4% of 320,000 active. AID 485313; further: nearly all actives have a fitted effect of over 60% in size
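Readout is luciferase luminescence, reflecting NPC1 promoter activation in stably transfected Huh7 cells after 24 h compound exposure at 37 °C in reduced-serum medium with 10% FBS.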
KinaseGlo FLuc = counter-screen: inhibitors of Kinase-Glo firefly luciferase. Q27757. Kinase-Glo luciferase, ATP luminescence, 8 min. Potency, µM (highest dose often 38.3 µM), hits mostly inhibitors. 0.28% of 200,000 active; further: nearly all actives have a fitted effect of over 60% in size
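Substrate mix (final 50 mM imidazole pH 7.2, 50 mM KCl, 7 mM MgCl2, 10 uM ATP, 0.01% Tween 20, 0.05% BSA) plus pin-tool compound, then Kinase-Glo detection mix; 8 min ambient, luminescence read.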
Rab9 promoter act = activators of Rab9 promoter; Huh7 Rab9 promoter-luciferase reporter, luminescence, 24 h; Potency, µM (titrated, usually from 9.22 µM), actives largely listed as activators; 2.8% of 320,000 active; AID 485297; further: nearly all actives have a fitted effect of over 60% in size
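Cells were plated at 1500 per well in reduced-serum medium with 10% FBS and left 2 h. Compound in DMSO was then added for 24 h at 37 °C. Reporter signal was read by luminescence after 10 min with luciferase detection reagent.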
SMN2 splice up = SMN2 splice variant enhancement. HEK293 SMN2-luciferase splicing reporter, luminescence, 30-36 h. Potency, µM (series often up to 46.1 µM), usual class: activators. 2.8% of 210,000 active. AID 1458; further: nearly all actives have a fitted effect of over 55% in size
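qHTS luciferase splicing reporter: luminescence rises when SMN2 exon 7 is included in transfected HEK293 cells. Compound exposure lasted 30-36 h at 37C, with 4.5 mM final sodium butyrate as control, followed by a ONE-Glo read.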
FLuc modulator = firefly luciferase modulation, counter-screen for miR-21 project; purified FLuc, Km substrates, luminescence inhibition; Potency, µM (highest dose often 57.5 µM), actives largely listed as inhibitors; 6.9% of 360,000 active; AID 588342; further: nearly all actives have a fitted effect of over 55% in size
Target sequence (P08659 whole entry, looked up): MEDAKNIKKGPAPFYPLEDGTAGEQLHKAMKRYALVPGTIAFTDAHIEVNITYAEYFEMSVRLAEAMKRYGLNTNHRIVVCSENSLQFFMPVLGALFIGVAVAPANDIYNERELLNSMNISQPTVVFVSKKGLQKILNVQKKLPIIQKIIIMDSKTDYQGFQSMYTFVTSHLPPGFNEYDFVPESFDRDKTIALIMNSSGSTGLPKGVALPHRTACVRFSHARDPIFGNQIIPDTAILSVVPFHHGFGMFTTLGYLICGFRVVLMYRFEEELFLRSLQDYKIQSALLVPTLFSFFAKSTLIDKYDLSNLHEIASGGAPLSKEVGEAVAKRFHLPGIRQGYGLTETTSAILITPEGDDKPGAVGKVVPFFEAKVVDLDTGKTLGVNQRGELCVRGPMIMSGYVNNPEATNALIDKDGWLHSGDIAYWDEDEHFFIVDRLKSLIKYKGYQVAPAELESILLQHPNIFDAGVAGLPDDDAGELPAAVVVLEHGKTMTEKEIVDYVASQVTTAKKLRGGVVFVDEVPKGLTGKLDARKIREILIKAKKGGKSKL
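Purified P. pyralis luciferase, 10 nM final, with Km-level 10 uM D-luciferin and 10 uM ATP in 50 mM Tris acetate pH 7.5, 10 mM Mg acetate, 0.01% Tween-20, 0.05% BSA; 6-point qHTS titration about 60 µM downward; luminescence read.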
Of the large screens only hits and unclear results are named; the others gave an inactive call. Sampled rows, rich in hits. Any-hit rate of the full collection: about 7.5%. The call rests on the fitted dose curve; in most records, active means well fitted curve in the direction sought with a large enough effect; inconclusive means small, poorly fitted or top-dose-only effect, or another doubt; inactive means no such curve, though single readings can be large; an effect the other way counts as inactive or inconclusive.

O=C(COc1ccccc1Br)NC1CC1	ELG1 genotoxic inconclusive (no result: KinaseGlo FLuc, SMN2 splice up)
CCOc1ccc(/C=N/NC(=O)c2ccoc2C)cc1OC	ELG1 genotoxic 18.3µM, NPC1 prom act inconclusive, Rab9 promoter act 3.55µM, FLuc modulator inconclusive (no result: KinaseGlo FLuc, SMN2 splice up)
O=C(Oc1cc2oc(=O)c3c(c2cc1Cl)CCCC3)c1cccs1	none
Nc1ccc2nc(-c3cc(Cl)c(N)c(Cl)c3)[nH]c2c1	ELG1 genotoxic inconclusive, NPC1 prom act inconclusive, KinaseGlo FLuc inconclusive, Rab9 promoter act 3.2µM, SMN2 splice up 16µM, FLuc modulator 6µM
COC(=O)[C@@H](C)NC(=O)c1ccc2oc(CCc3ccccc3)nc2c1	ELG1 genotoxic inconclusive, NPC1 prom act 4µM, Rab9 promoter act 2.5µM, FLuc modulator 21µM (no result: KinaseGlo FLuc, SMN2 splice up)
CCOC(=O)c1nn(-c2ccc(Br)cc2)cc1C(=O)c1cccc2ccccc12	Rab9 promoter act inconclusive, SMN2 splice up inconclusive, FLuc modulator 6.7µM
CCOC(=O)Cc1csc(SCn2nnc3ccccc3c2=O)n1	none
CCOc1ccccc1C(=O)N(Cc1cc(OC)c(OC)c(OC)c1)c1ccccn1	none (no result: ELG1 genotoxic, NPC1 prom act, KinaseGlo FLuc, Rab9 promoter act, SMN2 splice up)
O=C(Nc1cc(-c2nc3cc(Cl)ccc3o2)ccc1Cl)c1cccs1	none (no result: ELG1 genotoxic, NPC1 prom act, KinaseGlo FLuc, Rab9 promoter act)
Nn1c(SCc2ccccc2)nnc1-c1ccco1	ELG1 genotoxic inconclusive
Cc1ccc(C)c(CNC(=O)C2CCCCN2S(=O)(=O)c2ccc(F)cc2)c1 (stereo not drawn)	none (no result: ELG1 genotoxic, NPC1 prom act, KinaseGlo FLuc, Rab9 promoter act, SMN2 splice up)
COc1ccc(-c2nc(C)c(CCNC(=O)C(=O)Nc3ccccc3F)s2)cc1	none (no result: ELG1 genotoxic, NPC1 prom act, KinaseGlo FLuc, Rab9 promoter act, SMN2 splice up)
Cc1cccn2c(=O)c3cc(C(=O)N4CCCC(C)C4)sc3nc12 (stereo not drawn)	FLuc modulator inconclusive (no result: KinaseGlo FLuc, SMN2 splice up)
O=C1S/C(=C\C=C\c2ccco2)C(=O)N1c1ccccc1	NPC1 prom act inconclusive, Rab9 promoter act inconclusive, FLuc modulator inconclusive
CC(C)(C)c1ccc(SCCc2ccccn2)cc1	ELG1 genotoxic inconclusive, NPC1 prom act 2.2µM, Rab9 promoter act 3.2µM, FLuc modulator 3.8µM (no result: KinaseGlo FLuc, SMN2 splice up)
CCn1c(=O)c2cc(C(=O)NCCCN3CCN(C)CC3)sc2c2ccccc21	none (no result: ELG1 genotoxic, NPC1 prom act, KinaseGlo FLuc, Rab9 promoter act)
O=C(CCc1ccccc1)NCc1nc2cccnc2n1Cc1ccc(F)cc1	none (no result: ELG1 genotoxic, NPC1 prom act, KinaseGlo FLuc, Rab9 promoter act, SMN2 splice up)
COc1cc(/C=C(\C#N)c2nc3ccccc3[nH]2)cc(Cl)c1OCc1ccccc1Cl	none (no result: ELG1 genotoxic, NPC1 prom act, KinaseGlo FLuc, Rab9 promoter act)
CCN(CC)c1ccc(/C=N/NC(=O)c2ccoc2C)cc1	ELG1 genotoxic 0.731µM, NPC1 prom act 0.501µM, Rab9 promoter act inconclusive, FLuc modulator 1.07µM (no result: KinaseGlo FLuc, SMN2 splice up)
Fc1ccc(N2CCN(Cc3ccccn3)CC2)cc1	none
COc1ccc(NC(=O)Nc2nc3c(s2)CCCC3)cc1	NPC1 prom act 4µM, Rab9 promoter act 1.8µM, SMN2 splice up 13µM, FLuc modulator 4.8µM
Cc1ccc(F)c(NC(=O)/C(C#N)=C(\O)c2ccc(C(C)(C)C)cc2)c1	SMN2 splice up inconclusive, FLuc modulator 12µM
O=C(/C=C/c1ccccc1)OCC(=O)c1c[nH]c2ccccc12	none (no result: NPC1 prom act, KinaseGlo FLuc, Rab9 promoter act, SMN2 splice up, FLuc modulator)
Cc1cc(Cl)c2oc(C(=O)N(C)Cc3nccn3C)c(C)c2c1	none (no result: KinaseGlo FLuc, SMN2 splice up)
CCOC(=O)c1ccc(Nc2ncnc3c2cnn3C)cc1	none (no result: KinaseGlo FLuc, SMN2 splice up)
CCc1nnc(NS(=O)(=O)c2ccc(N/C=C\C(=O)c3ccc4ccccc4c3)cc2)s1	FLuc modulator inconclusive
CC1CCCN(C(=O)c2cc3c(=O)n4ccccc4nc3s2)C1 (stereo not drawn)	ELG1 genotoxic 16.4µM, NPC1 prom act inconclusive, Rab9 promoter act inconclusive, FLuc modulator 16.9µM (no result: KinaseGlo FLuc, SMN2 splice up)
CC1C(=O)NN=C1C(=O)N/N=C/c1ccco1 (stereo not drawn)	KinaseGlo FLuc inconclusive
O=C(Nc1ccc(F)c([N+](=O)[O-])c1)c1ccc2c(c1)OCCO2	Rab9 promoter act inconclusive, FLuc modulator 6µM
CCc1ccc(Nc2ncnc3nc[nH]c23)cc1	ELG1 genotoxic inconclusive, NPC1 prom act 2.24µM, Rab9 promoter act 2µM, FLuc modulator 10.7µM (no result: KinaseGlo FLuc, SMN2 splice up)
COc1ccc(Nc2nnc(-c3ccc(C)c(S(=O)(=O)NCc4nc5ccccc5[nH]4)c3)c3ccccc23)cc1	FLuc modulator inconclusive (no result: ELG1 genotoxic, NPC1 prom act, KinaseGlo FLuc, Rab9 promoter act)
CC(C)/C=C1\CCc2c([nH]c3ccccc23)C1=O	Rab9 promoter act inconclusive, FLuc modulator inconclusive (no result: SMN2 splice up)
O=C(N/N=C/c1ccc(Br)o1)c1ccc2c(c1)OCCO2	ELG1 genotoxic inconclusive, NPC1 prom act 3.16µM, Rab9 promoter act 3.16µM, SMN2 splice up 11.2µM, FLuc modulator 6.01µM
CCOC(=O)c1cc(S(=O)(=O)Nc2ccccc2OCC)[nH]n1	none (no result: ELG1 genotoxic, NPC1 prom act, KinaseGlo FLuc, Rab9 promoter act, SMN2 splice up)
CCCCOc1ccc(C(=O)NCC(=O)NNC(=O)c2ccco2)cc1	none (no result: NPC1 prom act, KinaseGlo FLuc, Rab9 promoter act, SMN2 splice up, FLuc modulator)
COc1ccc(N2CC(NC(=O)C(=O)c3c[nH]c4ccccc34)CC2=O)cc1 (stereo not drawn)	none (no result: ELG1 genotoxic, NPC1 prom act, KinaseGlo FLuc, Rab9 promoter act, SMN2 splice up)
Cc1occc1C(=O)Nc1cccc([N+](=O)[O-])c1C	none (no result: KinaseGlo FLuc, SMN2 splice up)
